Screens from PubChem.
Sfp inh: qHTS Assay for Inhibitors of Bacillus subtilis Sfp phosphopantetheinyl transferase (PPTase); Potency, µM, inactives show largest response in the series, negative = inhibition, most hits filed as inhibitors; Biochemical Sfp PPTase activity, qHTS; 310,000 tested, 3.5% active; 4'-phosphopantetheinyl transferase ffp (Bacillus subtilis), Q9F4F7;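 note: the enzyme is Sfp with the accession as filed and its product quenches rhodamine fluorescence; 0% = enzyme reaction without inhibitor and -100% = no enzyme wells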
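After 15 min at room temperature with compound, 15 nM Sfp received 5 uM rhodamine-CoA plus 12.5 uM BHQ-2-ybbR (50 mM Hepes pH 7.6, 10 mM MgCl2). Rate came from the fluorescence difference over 30 min, ex 525/em 598 nm.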
JMJD2A Tudor inh: qHTS Assay for Inhibitors of JMJD2A-Tudor Domain | Lysine-specific demethylase 4A (Homo sapiens), O75164 | AlphaScreen JMJD2A-Tudor / H3K4me3 peptide binding | Potency, µM (titrated, usually from 114 µM), for the others: at the highest dose activity change, negative = inhibition, most hits filed as inhibitors | 390,000 tested, 4.4% active | AID 504339, 2011; note: % is set by controls: 0 for no effect and ±100 for the full control effect; nearly all actives have a fitted effect of over 50% in size
L3MBTL1 inh: qHTS Assay for the Inhibitors of L3MBTL1. Lethal(3)malignant brain tumor-like protein 1 (Homo sapiens), Q9Y468. AlphaScreen L3MBTL1–H3K9me1 peptide binding. Potency, µM (highest dose often 57.1 µM), without a hit: at the highest dose activity, negative = inhibition, most hits filed as inhibitors. 230,000 tested, 0.66% active. AID 485360, 2010; note: % is set by controls: 0 for no effect and ±100 for the full control effect; nearly all actives have a fitted effect of over 60% in size
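Displacement of a biotinylated histone H3(1-15) peptide monomethylated at Lys9 (75 nM) from L3MBTL1 (50 nM) was measured by AlphaScreen after a 30 min room-temperature compound incubation; cefsulodin titration served as intraplate control.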
G9a block: qHTS Assay for Inhibitors of Histone Lysine Methyltransferase G9a | Histone-lysine N-methyltransferase EHMT2 (Homo sapiens), Q96KQ7 | G9a H3K9 monomethylation, AlphaScreen, 2 h | Potency, µM (top dose mostly 102 µM), without a hit: at the highest dose activity, negative = inhibition, hits mostly inhibitors | 350,000 tested, 8.8% active; note: % is set by controls: 0 for no effect and ±100 for the full control effect; nearly all actives have a fitted effect of over 75% in size
Target sequence (Q96KQ7 913-1193 limits assumed): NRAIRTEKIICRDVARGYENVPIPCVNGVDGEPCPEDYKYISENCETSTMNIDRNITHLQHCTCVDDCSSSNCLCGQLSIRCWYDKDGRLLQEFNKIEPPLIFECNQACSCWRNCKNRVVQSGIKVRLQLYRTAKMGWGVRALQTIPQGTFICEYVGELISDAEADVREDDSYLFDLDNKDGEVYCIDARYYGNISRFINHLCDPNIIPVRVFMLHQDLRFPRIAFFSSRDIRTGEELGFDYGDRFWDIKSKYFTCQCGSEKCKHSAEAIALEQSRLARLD
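Readings reflect AlphaScreen signal from monomethyl-H3K9 antibody detection. HMT at 20 nM; substrate b-H3K9 500 nM; cofactor SAM 20 uM; 2 h RT reaction; compounds tested as titrations in qHTS with 15 min preincubation.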
HP1b chromo inh: HTS for Inhibitors of HP1-beta Chromodomain Interactions with Methylated Histone Tails. 390,000 tested, 0.56% active. AlphaScreen HP1-beta / biotin-H3K9me3 peptide binding. Potency, µM (doses to about 114 µM), without a hit: at the top dose activity change, negative = inhibition, actives largely listed as inhibitors; note: nearly all actives have a fitted effect of over 70% in size
Target sequence (P83916 whole entry, looked up): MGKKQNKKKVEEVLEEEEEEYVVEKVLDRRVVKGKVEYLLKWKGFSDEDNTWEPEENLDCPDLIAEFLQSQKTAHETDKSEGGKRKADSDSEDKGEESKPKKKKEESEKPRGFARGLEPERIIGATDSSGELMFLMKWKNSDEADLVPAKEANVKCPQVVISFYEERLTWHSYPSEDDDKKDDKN
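AlphaScreen: HP1-beta (50 nM) preformed 30 min with biotin-H3(1-18)K9me3 peptide (50 nM) in PBS pH 7.4, 0.01% Tween-20. Compound added for 30 min at RT, then streptavidin donor/nickel chelate acceptor beads (10 ug/mL) for 30 min.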
BAZ2B block: qHTS Assay for Inhibitors of BAZ2B | Bromodomain adjacent to zinc finger domain protein 2B (Homo sapiens), Q9UIF8 | AlphaScreen BAZ2B-H3K14Ac peptide displacement | Potency, µM (highest dose often 114 µM), without a hit: top-dose activity change, negative = inhibition, usual class: inhibitors | 360,000 tested, 4.4% active | AID 504333, 2011; note: % is set by controls: 0 for no effect and ±100 for the full control effect; nearly all actives have a fitted effect of over 60% in size
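AlphaScreen luminescence quantifies BAZ2B engagement of H3K14Ac peptide; the protein and biotinylated peptide are both at 50 nM final, buffer PBS pH 7.4 with 0.01% Tween-20, all steps at room temperature.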
* = called active by the depositor; ? = inconclusive; / = not tested or not shown; [ ] = another dose, or the depositor's remark. Compounds with a hit are over-represented: about 12% of the library has one in this group of screens. Calls come from the whole dose curve; as a rule, active = well fitted curve in the direction sought with a large enough effect; inconclusive = small, poorly fitted or top-dose-only effect, or another doubt; inactive = no such curve, though single readings can be large; an effect the other way counts as inactive or inconclusive. Potency is the fitted concentration of half-maximal effect.

SMILES | Sfp inh | JMJD2A Tudor inh | L3MBTL1 inh | G9a block | HP1b chromo inh | BAZ2B block
Cc1ccc(NC(=O)c2cc(S(=O)(=O)NC3CCCCC3)ccc2F)cc1Cl | / | -20% | / | -22%[59 µM] | 15% | -27%
Cc1cc(=O)[nH]c(SCc2nnc(-c3ccccc3)o2)n1 | 12% | -4% | / | 7.9µM* | 31% | 2%
CCc1ccc(Cn2c(CNS(=O)(=O)c3ccc(Cl)s3)nc3cccnc32)cc1 | / | -4% | / | 53%[59 µM] | 13%[57 µM] | 3%
CCCCS(=O)(=O)N1CCc2nc(COc3ccccc3)c3c(c2C1)CO[C@@H](C)C3 | 11% | / | / | / | / | /
Cc1c(Cl)cccc1NC(=O)CSc1nc(=O)n(Cc2ccco2)c2c1CCC2 | / | ? | / | 2%[59 µM] | 12% | -19%
CCc1cccc(-n2c(=O)c3cccnc3n2CC(=O)NCc2ccccc2Cl)c1 | / | -3% | / | -5%[59 µM] | 17% | 0%
Fc1ccc(Nc2nc3ccccc3c3nncn23)c(Cl)c1 | / | 3% | / | 5%[59 µM] | 25% | -13%
CC1CC(=O)NN1C(=O)c1ccccc1 (configuration not stated) | 10% | 28µM* | 3% | 79µM* | -17% | 79µM*
O=C(O)CCn1c(SCc2cccc3ccccc23)nc2ccccc21 | 12% | -15% | / | 14µM* | 33% | -5%
CCCCCC(=O)N/N=C/c1cc(Br)c(O)c(OC)c1 | -13% | -7% | -4% | 50µM* | 11% | -32%
Cc1ccc(NC2=Nc3ccccc3CS2)cc1 | -15% | ? | 2% | 10µM* | 13% | 0%
Cc1cc(N2CCCC2)nc2ccc(NC(=S)NCCCN3CCC(C)CC3)cc12 | 10% | -32% | / | 50µM* | 7% | /
CCn1c(C)cc(C=C2C(=O)c3ccccc3C2=O)c1C | -9% | -14% | -12% | ? | 3% | -38%
CCc1ccc(NC(=O)CN2C(=O)C(c3ccc(Cl)cc3)=NC23CCCCC3)cc1 | / | -1% | / | 4%[59 µM] | 42% | -12%
CC(C)OCCCn1c(=O)c2ccccc2n2c(-c3cc(Cl)ccc3O)nnc12 | / | -20% | / | -45%[59 µM] | 38% | 2%
NCCOc1ccccc1OCCN | 11% | -8% | 17% | -3%[59 µM] | 33% | -19%
NC(=S)NNc1cc(Cl)cc(Cl)c1 | 14µM* | 35µM* | / | ? | -19% | -36%
COc1ccc(N2C(=O)[C@@H]3[C@H](C2=O)[C@H](C(C)=O)N2c4ccccc4C=C[C@@H]32)cc1 | -11% | -7% | -8% | 8.9µM* | -4% | ?
COc1cc2c(C#N)c(N3CCN(C)CC3)nc(N)c2c(N)n1 | 8% | / | / | 50µM* | / | 4%
COc1ccc(C(=O)CC(Nc2ccc([N+](=O)[O-])cc2)c2ccc(OC)cc2)cc1 (configuration not stated) | 8% | ? | -11% | ? | -21% | -11%
COc1ccc(N2CCN(C(=O)C3(S(=O)(=O)c4ccc(C)cc4)CC3)CC2)cc1 | 16% | -17% | / | 71µM* | -9% | -23%
COc1ccccc1CNc1nccn(-c2ccccc2)c1=O | / | ? | / | -37%[59 µM] | -4% | -23%
COc1ccc(CCC(=O)N2CCCC(Nc3ccc(C)c(C)c3)C2)cc1OC (configuration not stated) | 7% | ? | / | 45µM* | -14% | ?
CC(C)(C)NC(=O)c1ccc2nc(CCc3ccccc3)oc2c1 | / | -14% | / | 2%[59 µM] | 7%[57 µM] | 1%
